An excerpt weighted towards active compounds, which were near 21% of everything screened.
NS1 inh – qHTS Assay for Inhibitors of Influenza NS1 Protein Function. Potency, µM (series often up to 46.1 µM). hit rate 0.4% among 270,000. AID 2326, 2010; calls by dose curve; also: actives are rising curves; nearly all actives have a fitted effect of over 50% in size
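OD600 was taken as the measure of yeast growth restored by compound in an NS1-expressing S. cerevisiae strain. Cells had been washed out of glucose medium and diluted 1:100 into galactose -URA medium, pH 6.0.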
Shiga inhibitor – A qHTS for Small Molecule Inhibitors of Shiga Toxin. Vero cells, Shiga toxin protein synthesis inhibition reporter. inhibition, % at 38.7 µM. hit rate 9.2% among 290,000. AID 2315, 2010; in the data active = inhibition mostly above about 28%, no sharp cut-off; inactive = mostly below about 43%
Pf growth 96h – Primary qHTS for delayed death inhibitors of the malarial parasite plastid, 96 hour incubation; Potency, µM (doses to about 28.7 µM), most hits filed as inhibitors; P. falciparum luciferase reporter growth, 96 h; hit rate 6.9% among 320,000; AID 504834, 2011
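Erythrocytes infected with luciferase-expressing P. falciparum were dispensed at 2% hematocrit and 0.05% parasitemia (final), then incubated with compounds 96 hours at 37 C in 5% CO2. Luminescence after detection reagent addition reported growth.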
Pf growth 48h – Primary qHTS for delayed death inhibitors of the malarial parasite plastid, 48 hour incubation. P. falciparum luciferase growth in erythrocytes, 48 h. Potency, µM (top dose mostly 28.7 µM), hits mostly inhibitors. hit rate 5.9% among 310,000. AID 504832, 2011
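Growth was read as firefly luciferase luminescence after a 48 h, 37 C, 5% CO2 exposure of compounds to reporter-bearing P. falciparum cultures (0.1% parasitemia, 2% hematocrit final) in Albumax-supplemented RPMI 1640.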
Cycloheximide cs – Cycloheximide Counterscreen for Small Molecule Inhibitors of Shiga Toxin | cell reporter, cycloheximide protein synthesis inhibition counterscreen | hit rate 12% among 300,000 | max response, % | AID 2314, 2010; in the data active = max response mostly above about 13%, no sharp cut-off; inactive = mostly below about 14%; also: read at 38.3 µM for the half of the compounds with a filed dose
FBPA Giardia inh – qHTS Assay for Inhibitors of Fructose-1,6-bisphosphate Aldolase from Giardia Lamblia; A8B2U2; purified Giardia FBPA; Potency, µM (titrated, usually from 59.6 µM), most hits filed as inhibitors; hit rate 0.71% among 290,000; AID 2451, 2010; also: nearly all actives have a fitted effect of over 55% in size
Target sequence (A8B2U2 whole entry, looked up): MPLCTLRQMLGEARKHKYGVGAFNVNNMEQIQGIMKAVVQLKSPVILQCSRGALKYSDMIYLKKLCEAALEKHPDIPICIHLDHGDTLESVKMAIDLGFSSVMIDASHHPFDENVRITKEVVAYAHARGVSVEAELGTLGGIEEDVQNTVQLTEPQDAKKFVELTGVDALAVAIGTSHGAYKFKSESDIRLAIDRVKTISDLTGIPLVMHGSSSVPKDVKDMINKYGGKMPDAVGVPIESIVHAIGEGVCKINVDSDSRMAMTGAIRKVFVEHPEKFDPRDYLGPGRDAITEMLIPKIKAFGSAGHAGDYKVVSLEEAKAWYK
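40 nM FBPA preincubated 10 min at RT with compound (up to 57.5 uM final), then substrate plus GAPDH/TPI/NAD/arsenate coupling and diaphorase/resazurin added. Fluorescence read after 20 min at RT, 525/598 nm.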
Of the large screens only hits and unclear results are named; the others gave an inactive call. Unless noted, calls follow the shape of the dose curve; as a rule, active = well fitted curve in the direction sought with a large enough effect; inconclusive = small, poorly fitted or top-dose-only effect, or another doubt; inactive = no such curve, though single readings can be large; an effect the other way counts as inactive or inconclusive.

CC(C)CNC(=O)CSc1ccc(Cl)cc1	Cycloheximide cs 14 (no result: Pf growth 48h)
CCOCC(=O)Nc1ccc(S(=O)(=O)N2CCC(c3nc4ccccc4[nH]3)CC2)cc1	Pf growth 96h inconclusive, Pf growth 48h 10µM (no result: NS1 inh, Shiga inhibitor, Cycloheximide cs, FBPA Giardia inh)
COc1ccc2[nH]c(C(O)(Cc3cccnc3)Cc3cccnc3)cc2c1	Pf growth 96h inconclusive
CCc1ccc(C(=O)CC2(O)C(=O)N(CN3CCOCC3)c3ccccc32)cc1 (centres undefined)	NS1 inh inconclusive, Pf growth 96h inconclusive, Cycloheximide cs 19
O=C1N(Cc2cccnc2)C[C@@H]2C[C@@H](c3cccc(OC4CCCC4)c3)N3CCC[C@@]123	Pf growth 48h 8.3µM
CN(CCO)c1nc(N)c2c(N)nc3c(c2c1C#N)CC(=O)N3C1CCCC1	NS1 inh inconclusive, Pf growth 96h inconclusive, Pf growth 48h inconclusive, FBPA Giardia inh inconclusive
Cc1cc(C(=O)OCC(=O)Nc2ccccc2C#N)c(C)o1	none (no result: NS1 inh, Shiga inhibitor, Cycloheximide cs, FBPA Giardia inh)
O=C(O)CCC/C=C\C[C@@H]1[C@@H](CC[C@@H](O)CCc2ccccc2)[C@H](O)C[C@@H]1O	none (no result: NS1 inh, Pf growth 96h, Pf growth 48h)
Nc1nc(-c2cccs2)cs1	Cycloheximide cs 34.5 (no result: FBPA Giardia inh)
O=S1(=O)N=C(N/N=C/C=C/c2ccccc2)c2ccccc21	Pf growth 96h 13µM, Pf growth 48h inconclusive
CC(=O)c1ccc(OC(=O)COc2ccccc2Cl)cc1	none
Cc1ccc(NC(=O)NCCN2CCCCC2)cc1Cl	Pf growth 96h inconclusive, Cycloheximide cs 13
CC[n+]1c(/C=C/N(C)c2ccccc2)sc2ccc(Cl)cc21	Pf growth 96h 0.13µM, Pf growth 48h 0.1µM
Cc1nc(SCN2C(=O)c3ccccc3C2=O)n[nH]1	none
CCOc1cc(N2CCOCC2)c(OCC)cc1NC(=O)CSc1ccccc1C(=O)O	Pf growth 96h 9.3µM, Pf growth 48h inconclusive (no result: NS1 inh, Shiga inhibitor, Cycloheximide cs, FBPA Giardia inh)
CO/N=C(/C(=O)N[C@@H]1C(=O)N2C(C(=O)O)=C(C[n+]3ccc(N)n3CCO)CS[C@H]12)c1csc(N)n1	Pf growth 96h 11µM (no result: NS1 inh, Shiga inhibitor, Cycloheximide cs, FBPA Giardia inh)
COc1ccccc1-c1csc(NC(=O)c2cc(-c3cccs3)nc3ccccc23)n1	NS1 inh inconclusive, Pf growth 96h 7.38µM, Pf growth 48h inconclusive
CC(OC(=O)c1ccccc1NCCO)C(=O)NCC(=O)Nc1ccc(F)c(F)c1F (centres undefined)	Pf growth 48h inconclusive
O=C(CCS(=O)(=O)c1ccc(Cl)cc1)Nc1ccc(N2CCOCC2)cc1	none
Cc1nn(Cc2ccccc2)c(Cl)c1C(=O)NCCc1ccccc1	Shiga inhibitor 60, Cycloheximide cs 56
COc1cccc(CNC(=O)CCCn2ncn3c(cc4occc43)c2=O)c1	Pf growth 96h 4.7µM, Pf growth 48h inconclusive (no result: FBPA Giardia inh)
CCOC(=O)c1[nH]c(CSc2nnnn2-c2ccccc2C)c(C(=O)OCC)c1C	Pf growth 96h inconclusive, Pf growth 48h 10µM
C#CCOCCOCCOCCNc1nc(N2CCN(C(=O)Cn3cc(CC(C)O)nn3)CC2)nc(N2CCN(C(=O)Cn3cc(CC(C)O)nn3)CC2)n1 (centres undefined)	none
COc1ccc(N(CC(=O)NC2CC3CCC2C3)S(=O)(=O)c2ccc(C)cc2)cc1OC (centres undefined)	Pf growth 48h inconclusive
Cc1ccc(-c2ccc(CO)o2)cc1N	Shiga inhibitor 55, Cycloheximide cs 25 (no result: NS1 inh)
Cc1ccc(C)c(Nc2nc3ccc(C)cc3n3cnnc23)c1	Pf growth 48h inconclusive
COc1cc(OC)c([C@@H]2O[C@H](CO)[C@@H](O)[C@H](O)[C@H]2O)c(OC)c1	none (no result: NS1 inh, Shiga inhibitor, Pf growth 96h, Pf growth 48h, Cycloheximide cs)
CCC(C)c1ccc(C2C3=C(Nc4nc(N)[nH]c(=O)c42)c2ccccc2C3=O)cc1 (centres undefined)	Pf growth 96h inconclusive
C=C(C)C(=O)CP(=O)(OCC)OCC	none (no result: NS1 inh, Shiga inhibitor, Pf growth 96h, Pf growth 48h, Cycloheximide cs)
COc1cc(/C=C/C(=O)OCC(=O)NC(=O)NC23CC4CC(CC(C4)C2)C3)ccc1OCC#N	Pf growth 96h inconclusive, Pf growth 48h 15µM
Oc1ccc(Nc2ccnc3cc(Cl)ccc23)cc1	Pf growth 96h 1.9µM, Pf growth 48h 1µM
COc1cccc(NC(=O)CN(C)C(=O)CNC(=O)c2ccc3ccccc3c2)c1	none (no result: NS1 inh, Shiga inhibitor, Cycloheximide cs, FBPA Giardia inh)
Cc1cc(C)nc(NS(=O)(=O)c2ccc(NC(=O)CSc3ncn[nH]3)cc2)n1	none
CC(Cc1ccccc1)C(=O)Nc1ccccc1 (centres undefined)	none
CC(C)CC1CCCCC1OC(=O)C[N+]1(C)CCCCC1 (centres undefined)	Pf growth 48h inconclusive (no result: NS1 inh)

Screening data as filed in PubChem.
